ChEMBL document CHEMBL3988442, “University of Dundee, Small-Polar-MMV Screening Library” (2021)
About 13,000 (27%) of roughly 48,000 compounds showed an effect of 50% or more. The list shows a part of the results.

These molecules were tested on Wolbachia pipientis (assay: Anti-Wolbachia Cell-Based Screen). Conditions: 5 µM.
Format: functional
Set-up: scale not given: in the data most compounds retested in dose-response had high values

Compound	Percent Effect [%]
Cc1ccc(Cc2cnc(NC(=O)C3CNC(=O)N3)s2)cc1F (stereo unspecified)	1.212
C1CCC(NCCN2CCOCC2)C1	-5.882
COc1ccccc1Cc1cc(O)nc(NC(C)CN(C)C)n1 (stereo unspecified)	91.33
Cc1cc(C[C@@H]2COC[C@@H]2NC(=O)CCN2Cc3ccccc3C2)on1	-14.09
CCN(C)C(=O)c1cc(-c2ccn(C(C)C)n2)n2ccccc12	6.69
CN(Cc1ccco1)[C@@H]1CN(C(=O)c2ccnnc2)C[C@@H]2CCCO[C@@H]21.O=C(O)C(F)(F)F	1.243
CCC(NCc1cc[nH]n1)c1nc(C(F)(F)F)cs1 (stereo unspecified)	-5.752
FC(F)(F)Cc1noc(CN2CCCC2c2noc(C3CC3)n2)n1 (stereo unspecified)	0.1706
Cc1ccc(N2CCCC(N(C)Cc3c(C)noc3C)C2)nn1 (stereo unspecified)	-3.849
Cc1ccc([C@@H]2CN(S(=O)(=O)C(C)C)C[C@H]2N(C)C)cc1	4.129
CCc1ccccc1CN1CCN(Cc2ncc[nH]2)[C@H]2CS(=O)(=O)C[C@H]21	21.76
CCc1nsc(N2CCc3sccc3C2)n1	12.97
Cl.NCc1cc(-c2ccccc2)n2nccc2n1	106.1
COc1ccc(-c2noc([C@@H]3C[C@@H](O)CN3C3CCCCC3)n2)cc1	-13.77
COCCn1nc(C(=O)N2CCOCC2C)ccc1=O (stereo unspecified)	3.322
CS(=O)(=O)CC(=O)N1C[C@H]2CCC[C@@]2(COc2ccccn2)C1.O=C(O)C(F)(F)F	109.7
CC(c1cccc(-c2cn(Cc3ccoc3)nn2)c1)N(C)C (stereo unspecified)	-9.392
Cc1ccccc1C1(CNC(=O)N2CCC(CC(N)=O)CC2)CC1	-8.106
CCCSc1nc(O)c(CC)c(=O)n1-c1ccccc1	-0.2298
Cc1nc(Nc2ccc(Cl)cn2)sc1C(=O)NCCCN1CCCCC1	-4.658
CC(C)CCN1CCC2(CC1)NCc1ccccc1NC2=O	110.4
CN(CC(=O)N1CCCC1)C(=O)c1ccccc1Nc1ccccc1	-0.554
CCOCCC(=O)NCC1CCCO1 (stereo unspecified)	5.918
COCC1c2c(cnn2CC2CC2)CCN1Cc1cccs1.O=C(O)C(F)(F)F.O=C(O)C(F)(F)F (stereo unspecified)	-10.1
CCN1CCOCC2(CCCN(C(=O)c3cccc(O)c3)C2)C1 (stereo unspecified)	105.1
CCc1nc(CN2CCN(C(=O)c3csc(C(C)C)n3)CC2)no1	-9.148

Compound	Percent Effect [%]
CN(Cc1ncc(-c2ccccc2)o1)CC1CCCN1c1cccnn1 (stereo unspecified)	1.26
Cc1cc(C(=O)N2CCc3[nH]nc(-c4ccc5c(c4)OCO5)c3C2)no1	-8.548
Cc1ccc(CN2CCn3c(COc4cccnc4)cnc3C2C)o1.O=C(O)C(F)(F)F.O=C(O)C(F)(F)F (stereo unspecified)	105.5
Fc1ccc(NCc2ccncc2)c(OC(F)F)c1	-6.491
Cc1ocnc1C(=O)N(Cc1cccnc1)C[C@@H]1CCC(=O)N1	-1.977
Cc1oc(C(=O)O)cc1S(=O)(=O)Nc1cccc(-n2nccc2C)c1	-0.5451
CCn1c(CN2CCOC(Cn3cncn3)C2)nc2c(F)cccc21 (stereo unspecified)	-6.661
Cc1nc(CN2C(=O)C[C@H]3[C@H]2CCN3CC2CCOC2)cs1.O=C(O)C(F)(F)F (stereo partly specified)	100.2
CCc1nc(N2CCCC(CCCOC)(C(=O)O)C2)ncc1C (stereo unspecified)	-7.437
CCc1c(C)nc2n(c1=O)CC(C(=O)Nc1sccc1C(=O)OC)CS2 (stereo unspecified)	119.9
Cc1cc2nc(C(C)C)cc(NCCNc3ncccc3C)n2n1	112.1
N#Cc1cnc2ccccc2c1N1CCN(C(=O)C2CCC2)CC1	4.022
CN(Cc1ccc([S+](C)[O-])cc1)c1ccc(Br)cn1 (stereo unspecified)	-27.32
CN(C)C(=O)CN1C[C@@H]2CC[C@H](C1)N(Cc1cccc(Cl)c1Cl)C2	-2.337
CCN(Cc1ccco1)C(=O)NCc1nnc2n1CCC2	-0.2431
O=C(O)C(F)(F)F.c1cnc(NCc2nnn3c2CN(CC2CC2)CCC3)nc1	97.82
CCOC(=O)N1CC(=O)N(Cc2cccc(OC)c2OC)CC(O)C1 (stereo unspecified)	107.9
COc1ccc(C(=O)Nc2ccccc2C(C)C)c(OC)n1	169
CCOC(=O)CNC(=O)N1CCN(c2ncccn2)CC1	-13.49
O=C(O)C(F)(F)F.c1cnc(N2CC3(CCN(C4CCOCC4)CC3)c3ccccc32)nc1	5.791
Fc1ccccc1Cc1noc(CN2CCC(N3CCSCC3)CC2)n1	5.463
CN(Cc1ccco1)C1CCC12CCN(C(=O)c1ccnnc1)CC2.O=C(O)C(F)(F)F (stereo unspecified)	-20.01
CN1Cc2ccccc2CC2(CCN(CCO)CC2)C1=O.O=C(O)C(F)(F)F	115.9
CC(=O)NCCNC(=O)NCc1ccc(Br)cc1Cl	-4.256
CN(C(=O)c1ccncc1)c1ccccc1S(C)(=O)=O	8.968
Cc1noc([C@H]2C[C@@H]3CCN(c4nnc(C)s4)C[C@H]3O2)n1.O=C(O)C(F)(F)F	107.3

Compound	Percent Effect [%]
CCOc1nc2cccnc2n(CC(=O)NCCOC)c1=O	-3.624
COc1ccccc1-c1ccc(C(=O)N2C[C@H]3CC[C@@H]2CN(C)C3)cc1	3.488
CCc1ncnc(N2CCOCC2C(N)=O)c1F (stereo unspecified)	114.1
CN1CCC(c2ncc3c(n2)CCN(C(=O)CC2C=CCC2)C3)CC1 (stereo unspecified)	-2.125
CC1CCCCN1C(=O)CN1CCN(c2ccc3nncn3n2)CC1 (stereo unspecified)	-2.497
O=C(CCn1ccccc1=O)N1CCN(Cc2cccc(Cl)c2)CC1	-6.995
Cc1csc(N2CCN(CCCN3CCCC3=O)CC2)n1	-4.511
Cc1cc(S(=O)(=O)N2CCCc3ccc(F)cc32)sc1C(=O)O	-10.9
Cc1c(CNC(=O)Nc2cccc3c2CCN3C)cnn1C	-8.63
C1CC(CN2CC[C@@H]3O[C@@H](c4nnc(C5CC5)o4)C[C@H]3C2)CCO1	104.3
CC(=O)Nc1nc(C(=O)N2CCCCC2Cn2cccn2)cs1 (stereo unspecified)	109.7
CCOC(=O)N1CCC2(CCCN(C3CCOCC3)C2=O)C1 (stereo unspecified)	112
COc1ccc(S(=O)(=O)N2C[C@@H]3CN(C)CCO[C@@H]3C2)cc1	104.2
O=C(CCn1ccc2ccc(Br)cc21)/N=c1\[nH]nc(C2CCCO2)s1 (stereo unspecified)	100.3
C1CC(CN2C[C@H]3CC[C@@H]2CN(Cc2nnc(C4CC4)o2)C3)C1	1.497
CN(C)CC1CN(C(=O)CCc2ccccc2)Cc2nccn2C1.O=C(O)C(F)(F)F (stereo unspecified)	96.55
CNC(=O)CCc1cc(C)nc(C2CCCCN2)n1 (stereo unspecified)	122.2
Cc1cc(CN2CCOCS2(=O)=O)ccc1F	-11.48
Cc1noc(C)c1CN1C[C@@H](C(=O)O)[C@H](c2ccccc2)C1	-10.93
Cc1cnc(CNC(=O)NC2CCCN(c3ccccc3F)C2)s1 (stereo unspecified)	-4.354
O=C1c2ncccc2C(CCO)N1Cc1ccccc1 (stereo unspecified)	101.3
CC(C)N(C)Cc1ccccc1CNc1ccc2nncn2n1	-2.79
Cc1cnn(CC(=O)N2CCC3(CCC(=O)N(C4CCCC4)C3)CC2)c1	-24.67
Cc1nc(C2CCCN2C(=O)CCCOc2ccccc2C)no1 (stereo unspecified)	3.026
COc1ccc(CC(C)(O)CNC(=O)NCc2cccs2)cc1 (stereo unspecified)	-12.02
CCC(=O)N1CC[C@H](O)[C@@H]1Cc1ccccc1	99.45

Compound	Percent Effect [%]
CCc1nc(CC(=O)N2CCOCC2c2ncon2)cs1 (stereo unspecified)	-4.331
CCNC(=O)[C@@H]1CCCN1[C@@H](C(=O)NC)c1ccccc1.Cl	1.454
Cc1nn(C)c(Cl)c1C1CCCN1C(=O)c1ccnc(N(C)C)c1 (stereo unspecified)	115.9
Cl.O=C(CN1CCC[C@H]1C(=O)O)NCCOc1cccc(Cl)c1	-9.308
CCOC1CCN(C(=O)NCc2ccc(C(=O)N(C)C(C)C)cc2)CC1	-14.18
CC(C)COCCC(=O)NS(=O)(=O)c1ccc(Cl)s1	13.2
CCN(c1cccc(F)c1)S(=O)(=O)c1cc(C(=O)O)cc2c1CCC2	-8.987
Cc1ccc(S(=O)(=O)NCC(C)C#N)cc1Br (stereo unspecified)	-32.7
CSc1ccccc1C(=O)N1CCN(C)C2(CCC(=O)N(C)CC2)C1 (stereo unspecified)	119
COCC1CN(C(=O)COc2ccccc2)Cc2cn(C)nc21.O=C(O)C(F)(F)F (stereo unspecified)	-8.714
Cc1nccn1C1CCCN(C(=O)c2ccc(N(C)C)nc2)C1 (stereo unspecified)	-2.779
Cn1c(SCC(O)COCc2ccc(Cl)cc2)nnc1C1CC1 (stereo unspecified)	-3.183
CS(=O)(=O)CCOCCNc1cncc(Br)c1	-7.579
O=C1NCCO[C@H]2CN(C(=O)Cc3ccco3)CC[C@@H]12	-15.97
CSC1=Nc2c(cnn2-c2ccccc2)C2=NCCCN12	110.4
O=C(C1CCOC1)N1C[C@H]2CN(c3ccccc3)C(=O)[C@H]2C1 (stereo partly specified)	2.352
CS(=O)(=O)N1CC[C@H]2OCC[C@@]2(C(=O)NCCc2ccccn2)C1.O=C(O)C(F)(F)F	88.95
Cc1nc2c(c(NCC3Cc4ccccc4CN3C)n1)CCNCC2 (stereo unspecified)	-7.174
COc1ccccc1CC(C)(C)NC(=O)CN(C)C(C)C	3.69
Cc1noc(C)c1CN1C[C@@H]2CC[C@H](C1)N(Cc1cc(F)cc(F)c1)C2	3.369
c1cc(-c2nnc([C@H]3CCN(C4CCCCC4)C3)o2)ccn1	-11.18
CC(C)C(=O)N1CCCC12CCN(C(=O)c1ccno1)C2 (stereo unspecified)	-2.946
CCCn1ccnc1CN1CCC(Oc2cccc(F)c2)(C(=O)O)CC1	-7.212
